# UGM FP inh – Mtb UDP-galactopyranose mutase inhibition; P9WIQ1; purified UGM, fluorescence polarization probe displacement; inhibition, % at 10 µM; hit rate 0.06% among 320,000; AID 504406; in the data active = inhibition above about 10%, passing the limit was not always enough
# Rv3671c protease – inhibits the M. tuberculosis serine protease Rv3671c; inhibition, % at 5.96 µM; hit rate 0.048% among 320,000; in the data active = inhibition above about 38%;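 also: extracellular domain of Rv3671c used as enzyme; 0% = enzyme with DMSO and 100% = no enzyme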
# BJeLR lethal – kills HRASV12-expressing BJeLR cells; hit rate 0.17% among 300,000; inhibition, % (no concentration beside the values); AID 1554; BJeLR (HRASV12) viability, CellTiter-Glo ATP luminescence, 48 h; in the data active = inhibition above about 50%
# RecA intein inh – blocks M. tuberculosis RecA intein splicing; P9WHJ3; cell-free RecA intein splicing, fluorescence; inhibition, % (no concentration beside the values); hit rate 0.75% among 290,000; AID 2221; in the data active = inhibition above about 30%;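 also: 0% = vehicle wells and 100% = reference inhibitor control wells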
# Target sequence (P9WHJ3 whole entry, looked up): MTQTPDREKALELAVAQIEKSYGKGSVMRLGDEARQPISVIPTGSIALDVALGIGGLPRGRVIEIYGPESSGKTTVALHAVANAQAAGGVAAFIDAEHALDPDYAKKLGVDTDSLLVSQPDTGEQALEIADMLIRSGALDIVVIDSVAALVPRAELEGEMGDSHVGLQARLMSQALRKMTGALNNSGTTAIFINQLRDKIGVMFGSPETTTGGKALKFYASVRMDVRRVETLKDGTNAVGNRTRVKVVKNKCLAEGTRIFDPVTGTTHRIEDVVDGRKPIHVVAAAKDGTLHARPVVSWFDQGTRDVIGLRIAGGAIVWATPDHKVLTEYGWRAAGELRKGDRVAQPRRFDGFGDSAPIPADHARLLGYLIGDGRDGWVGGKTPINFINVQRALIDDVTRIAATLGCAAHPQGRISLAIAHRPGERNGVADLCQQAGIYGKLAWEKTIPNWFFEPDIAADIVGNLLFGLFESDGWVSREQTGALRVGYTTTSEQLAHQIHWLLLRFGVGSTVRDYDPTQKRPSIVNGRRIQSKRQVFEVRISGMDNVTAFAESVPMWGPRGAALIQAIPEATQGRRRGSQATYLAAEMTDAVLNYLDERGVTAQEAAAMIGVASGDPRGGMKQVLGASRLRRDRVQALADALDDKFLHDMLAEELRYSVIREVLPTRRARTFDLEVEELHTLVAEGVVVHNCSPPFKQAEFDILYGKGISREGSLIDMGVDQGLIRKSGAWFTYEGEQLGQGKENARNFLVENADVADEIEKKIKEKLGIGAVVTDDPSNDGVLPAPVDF
# FadD28 FP inh – blocks FadD28 binding to the bisubstrate probe | fluorescence polarization | inhibition, % at 12.5 µM | hit rate 0.22% among 360,000; in the data active = inhibition above about 8.5%, passing the limit was not always enough
# PrP 5UTR inh – suppresses PrP 5' UTR mRNA reporter expression; cell-based PrP 5' UTR mRNA reporter, plate reader; inhibition, % (no concentration beside the values); hit rate 0.35% among 340,000; in the data active = inhibition above about 52%; also: 0 = median of the neutral control wells
# An asterisk follows results filed as active; / = not tested or not shown. An excerpt weighted towards active compounds, which were near 1.3% of everything screened.
SMILES,UGM FP inh,Rv3671c protease,BJeLR lethal,RecA intein inh,FadD28 FP inh,PrP 5UTR inh
O=C(N/N=C/c1cc(Br)c(O)c(Br)c1)c1cc2c(ccc3ccccc32)o1,0,/,/,-14,25*,0
CCOC(=O)C1=C(Cc2ccc(C)cc2)C(=O)c2ccccc2C1=O,-1,-31,24,61*,/,/
CCOC(=O)C1(C)CCCN(C(=O)Cc2ccc3ccccc3c2)C1 (configuration not stated),/,/,/,/,-1,/
CCc1cccc2c(C(=O)COC(=O)c3ccc(O)cc3)c[nH]c12,3,-113,-1,1,34*,-42
CC(=O)Nc1cc(-c2ccccc2)cn2c(-c3cccc(C(C)=O)c3)cnc12,/,/,/,/,-2,/
CCOc1cc(C2C(C#N)=C(N)Oc3n[nH]c(CC)c32)ccc1OCCN1CCOCC1 (configuration not stated),1,1,-3,50*,-1,-16
c1ccc2c(c1)C1=NCCN1c1ccccc1-2,/,/,/,/,-2,/
O=C(CN(c1cccc(Br)c1)S(=O)(=O)c1ccccc1)N/N=C/c1cc([N+](=O)[O-])ccc1O,-2,0,-4,33*,1,-9
O=C(c1oc(=O)c2ccccc2c1-c1ccccc1)N1CCN(C2CCCCC2)CC1,-1,0,-9,1,-4,10
Cc1cccc2c1NC(=O)/C2=C\C(=O)c1cccs1,3,1,24,20,0,-13
O=C(NCCC1=CCCCC1)C1CC(=O)N(Cc2ccccc2)C1 (configuration not stated),0,-6,-2,3,-3,-10
CCOc1ccc(NC(=S)Nc2ccc3nsnc3c2)cc1,-1,-199,-1,26,0,-42
Cc1ccc(-n2c(C)cc(C(=O)COc3cccnc3[N+](=O)[O-])c2C)cc1,/,-6,-20,-2,-3,50
CCOCCCn1c(=NC(=O)c2cccs2)c(C#N)cc2c(=O)n3ccccc3nc21,16*,2,5,-166,-3,-18
Cc1cccc(C)c1NC(=O)CN1C(=O)S/C(=C\c2cccn2-c2cccc(C(=O)O)c2)C1=O,-1,-1,3,3,-10,-19
CC(C)(C)C1CCc2sc(-c3nnc(CCl)o3)cc2C1 (configuration not stated),-2,-4,7,51*,-2,48
CCCCc1oc2ccccc2c1C(=O)c1cc(I)c(OCCN(CC)CC)c(I)c1,-2,6,1,38*,-2,-7
O=C(NNC(=O)C1CCCCC1)c1ccco1,2,2,0,2,-4,-9
CCSC(=O)N1c2ccc(OC)cc2C=CC1C#N (configuration not stated),/,/,/,/,-3,42
CCCCCCNC(=O)O[C@H]1C[C@H](C(=O)OC)[C@H](C(=O)OC)C2CN(S(=O)(=O)c3ccc(C)cc3)C[C@@]21O (some centres not stated),/,/,/,/,-5,/
CN1CCN(C(=O)CCCN2C(=O)/C(=C/c3cccc(Br)c3)SC2=S)CC1,/,/,90*,16,2,-23
COc1cccc(N2C(=O)NC(=O)/C(=C/c3ccc([N+](=O)[O-])s3)C2=O)c1,5,-32,23,-1,18*,-18
COc1ccccc1/C=C/C1(C(=O)NC2CCCC2)CC(=O)N1c1ccc(C)cc1 (configuration not stated),-1,-4,3,34*,-1,-16
Cc1ccc(NC2=C(N3CCOCC3)C(=O)c3ccccc3C2=O)cc1,1,-140,11,41*,0,12
O=C(c1cc(C2CCCCN2S(=O)(=O)c2ccc(F)cc2F)on1)N1CCOCC1 (configuration not stated),/,/,/,/,-1,/
SMILES,UGM FP inh,Rv3671c protease,BJeLR lethal,RecA intein inh,FadD28 FP inh,PrP 5UTR inh
CCC(=O)N1CCC1(C)C(=O)Nc1cc(-c2ccccc2)nn1C (configuration not stated),/,/,/,/,-3,/
COC(CNC(=O)C1CCCN1C(=O)OCc1ccccc1)OC (configuration not stated),-2,1,-3,0,-8,-6
O=C(O)CCCNc1cc(N2CCN(C(=O)c3ccco3)CC2)c2noc3c2c1C(=O)c1ccccc1-3,1,1,2,-6,18*,-3
Cc1ccc(S(=O)(=O)Nc2cccc3c2O[C@@H](CN(C)C(=O)Nc2ccc4c(c2)OCO4)[C@H](C)CN([C@@H](C)CO)C3=O)cc1,3,1,/,/,11*,-8
CCc1ccc(N/C(SC)=C(/C#N)C(N)=O)cc1,2,-3,-1,2,1,-8
O=C(N/N=C/c1c[nH]c2ccccc12)c1cc(Cl)ccc1O,4,11,7,-6,16*,-18

# High-throughput results as filed in PubChem BioAssay.
